We go through 35 compounds from PubChem BioAssay AID2549 (National Center for Advancing Translational Sciences (NCATS), 2010).

Each structure is given as a SMILES string. Several values for one entry are separate records, joined by “and”; a condition that tells them apart may be missing. Equal entries are not always repeated. Screen size: about 240,000 compounds; about 1,300 (0.54%) were called active. A call without a number means that no potency is given here. Roughly 1% stayed inconclusive and do not appear here. Calls follow the shape of the dose curve; as a rule, active = well fitted inhibition curve with a large enough effect; inconclusive = small, poorly fitted or top-dose-only effect; inactive = flat fitted curve, though single readings scatter. The full list was thinned out, with actives kept by preference. The source holds several records for some structures; these can differ, active in one and inactive in another.
Potency is read from the fitted curve at half-maximal effect.

In this experiment the target is ATP-dependent DNA helicase Q1 (Homo sapiens) (UniProt P46063). In words: qHTS Assay for Inhibitors of RecQ-Like Dna Helicase 1 (RECQ1). Also: nearly all actives have a fitted effect of over 30% in size. The following applies: RECQ1 DNA unwinding, red fluorescence kinetic read; series mostly up to 57.3 µM. The source says: Survival of cells and the faithful propagation of the genome depend on elaborate mechanisms of detecting and repairing DNA damage. Treatment of advanced cancer relies on radiation therapy or chemotherapy, which kill cancer cells by causing extensive DNA damage. It is often found, that cancer cells develop resistance to therapy through enhanced activity of DNA repair functions; this has led to an increased interest in developing drugs that interfere with DNA repair, which could sensitize cancer cells to conventional therapy.
Chain of ATP-dependent DNA helicase Q1 (Homo sapiens) (P46063 whole entry, looked up): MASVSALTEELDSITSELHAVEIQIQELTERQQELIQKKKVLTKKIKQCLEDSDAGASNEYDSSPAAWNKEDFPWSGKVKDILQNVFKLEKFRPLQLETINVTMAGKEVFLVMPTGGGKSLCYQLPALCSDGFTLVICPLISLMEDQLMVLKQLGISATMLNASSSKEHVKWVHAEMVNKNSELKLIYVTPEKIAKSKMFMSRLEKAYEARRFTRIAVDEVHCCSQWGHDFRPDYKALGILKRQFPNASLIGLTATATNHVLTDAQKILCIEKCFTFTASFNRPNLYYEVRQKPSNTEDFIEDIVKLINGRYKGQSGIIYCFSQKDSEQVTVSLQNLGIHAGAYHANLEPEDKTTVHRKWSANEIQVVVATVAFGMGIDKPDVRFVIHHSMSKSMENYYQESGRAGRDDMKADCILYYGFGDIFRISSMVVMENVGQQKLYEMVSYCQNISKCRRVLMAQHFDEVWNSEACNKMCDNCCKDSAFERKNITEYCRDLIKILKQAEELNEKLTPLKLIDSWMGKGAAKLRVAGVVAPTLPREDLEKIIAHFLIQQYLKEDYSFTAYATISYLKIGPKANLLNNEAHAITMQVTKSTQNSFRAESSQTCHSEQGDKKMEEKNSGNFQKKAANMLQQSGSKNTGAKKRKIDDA
This validation qHTS assay pertains to human RECQ1, which is important in resolving abnormal DNA structures formed during replication or homologous recombination. Shutting down the expression of RECQ1 leads to chromosomal instability and higher radiation sensitivity in cultured cells.
The validation assay was a fluorescence quenching based kinetic qHTS for RECQ1 Helicase DNA unwinding. The activity was measured as ATP-dependent separation of a 20-bp DNA duplex extended by 30-nt single-stranded tails (forked duplex). The forked DNA substrate was tagged with rhodamine fluorophore (carboxytetramethyl rhodamine, TAMRA) and BHQ-2 (Black Hole Quencher 2) dark quencher. Strand separation results in an increase in the fluorescence of TAMRA (excitation 525 nm, emission 598 nm). This substrate construct operates in a red-shifted region where very few compound library members have been noted to fluoresce (PubChem AIDs 593 and 594). An additional feature of the assay is the inclusion of 2.5 ug/ml poly (dIdC), to reduce interference by compounds such as DNA intercalators, a major source of false inhibitors.
Opher Gileadi, Structural Genomics Consortium, University of Oxford
Screening Center PI: Austin, C.P.
Screening Center: NIH Chemical Genomics Center [NCGC]
Three uL of reaction buffer (25 mM Tris-HCl (pH 8.0), 5 mM NaCl, 2 mM MgCl2, 1mM DTT, 0.01% Tween- 20, and 2.5 ug/ml poly(dI-dC), including enzyme (50 nM RECQ1T1), were dispensed into a 1536-well Greiner black assay plate via solenoid-valve based nanoliter dispensers. Compounds (23 nl each in columns 5-48) and control (23 nl each in column 2 as dose-response) were transferred via a Kalypsys pintool equipped with a 1536-pin array. The plates were incubated for 15 min at room temperature, and then 1 ul of substrates (200 nM DNA and 2 mM ATP, final concentrations) was added to start the reaction. The plate was transferred into a ViewLux high-throughput CCD imager where the reaction progress was measured in a discontinuous kinetic mode (two reads spaced 2 hours apart, with intermediate room temperature incubation of the covered assay plate) by using standard red-fluorescence optics (excitation filter 525 nm, emission filter 598 nm). Enzyme-free and vehicle (DMSO) controls were included for signal normalization.
In general terms: qHTS replaces the single test concentration by a dilution series.
Regarding `O=C1NC(=O)N(Cc2ccco2)C(=O)/C1=C\c1ccc(-c2ccc(F)cc2)o1`, the Potency is 25.1 µM (active). As for `O=C1NC(=O)N(CCc2ccc(F)cc2)C(=O)/C1=C/C=C/c1ccccc1`, the Potency entry is “inactive”. Turning to `CC(C)CC(C)Nc1ccc(Nc2ccccc2)cc1` (stereo unspecified), the Potency entry is “inactive”.

On to `N#CC(C#N)=Cc1cc(O)c(O)c([N+](=O)[O-])c1`, for which the Potency is 31.6 µM (active). Same read-out and setting: the value for `CCN(CC)c1nc(C)cc(OP(=S)(OC)OC)n1` was “inactive”; that for `CC(C)(C)c1ccc(CN2C(=O)CN=C(c3ccccc3)c3ccccc32)cc1` was “inactive”; that for `O=C(CN1CCCC1=O)NCCc1ccccc1` was “inactive”. Turning to `O=C1CC(=O)N(Cc2ccccc2)C(=O)N1CCCCCCN1C(=O)CC(=O)N(Cc2ccccc2)C1=O`, the Potency is 7.94 µM (active).

As for `CO[C@H]1[C@@H](O)[C@@H](C)O[C@H](O[C@H]2[C@H](Oc3cccc4c(O)c5c(=O)oc6ccc(C)c7c(=O)oc(c34)c5c67)O[C@H](C)[C@H](O)[C@@H]2O)[C@@H]1O`, the Potency result was “inactive”. For the compound `COc1cccc(N2C(=O)NC(=O)/C(=C\c3ccc([N+](=O)[O-])s3)C2=O)c1`, the Potency is 22.4 µM (active). Same read-out and setting: the value for `Cc1c(C(=O)O)cccc1-n1c(C)cc(/C=C2\C(=O)NC(=O)N(c3ccc4c(c3)OCO4)C2=O)c1C` was “inactive”; that for `CCCCCCCCCCCCN=C(N)N` was “inactive”. `CCCN(C/C=C/I)C1CCc2ccc(O)cc2C1` (stereo unspecified): the Potency result was “inactive”. As for `ClCCBr`, the Potency entry was “inactive”. Take `CC(C)(Cc1c[nH]c2ccc(Cl)cc12)NCCOc1ccccc1OCC1CC1`: the Potency entry was “inactive”.

Consider `CC(=O)[O][Sn]([c]1ccccc1)([c]1ccccc1)[c]1ccccc1`, for which the Potency result was “inactive”.

On to `CN(C)C[C@H]1CCCC[C@]1(O)c1cccc(O)c1`, for which the Potency result was “inactive”. `O=C(OCC1O[C@@H](OC(=O)c2cc(O)c(O)c(O)c2)[C@@H](OC(=O)c2cc(O)c(O)c(O)c2)[C@@H](OC(=O)c2cc(O)c(O)c(O)c2)[C@@H]1OC(=O)c1cc(O)c(O)c(O)c1)c1cc(O)c(O)c(O)c1` (stereo partly specified): the Potency is 0.112 µM (active).

For `C=CCN1CCC2(C)c3cc(O)ccc3CC1[C@@H]2C` (stereo partly specified), the Potency entry is “inactive”.

Turning to `CC(C)(C)C(O)(CCc1ccc(Cl)cc1)Cn1cncn1` (stereo unspecified), the Potency result is “inactive”. On the same count and under the same terms, the value for `O=C1CCc2cccc3c2N1CC3` was “inactive”; that for `C[C@@H]1C[C@H]2CC[C@H](O2)[C@H](C)C(=O)O[C@@H](C)C[C@@H]2CC[C@@H](O2)[C@@H](C)C(=O)O[C@H](C)C[C@H]2CC[C@H](O2)[C@H](C)C(=O)O[C@@H](C)C[C@@H]2CC[C@@H](O2)[C@@H](C)C(=O)O1` was “inactive”; that for `Nc1ccc(-c2ccc(N)c(N)c2)cc1N` was “inactive”. For `CC[C@]1(O)C(=O)OCc2c1cc1n(c2=O)Cc2cc3ccccc3nc2-1`, the Potency entry was “inactive”. For `CC[N+](C)(CC)CCC[n+]1c(-c2ccccc2)c2cc(N)ccc2c2ccc(N)cc21`, the Potency was 11.2 µM (active) and 35.5 µM (active). As for `C[C@H]1C/C=C/[C@@H]2[C@@H]3O[C@]3(C)[C@@H](C)[C@H]3[C@H](Cc4ccccc4)NC(=O)[C@]32OC(=O)O/C=C/[C@](C)(O)C1=O`, the Potency entry was “inactive”. For `CN(C)[C@@H]1C(=O)C(C(N)=O)=C(O)[C@@]2(O)C(=O)C3=C(O)c4c(O)cccc4[C@@](C)(O)C3CC12` (stereo partly specified), the Potency entry is “inactive”.

Regarding `N#CCCCl`, the Potency entry is “inactive”. Take `N#Cc1cc(Br)c(O)c(Br)c1`: the Potency result was “inactive”. `CCCCC#N`: the Potency entry is “inactive”. Turning to `CC(C)(c1ccc(OC[C@@H]2CO2)cc1)c1ccc(OC[C@H]2CO2)cc1`, the Potency result was “inactive”. For the compound `CO[C@@H]1C[C@@H](C[C@H]2CC[C@H](C)[C@@H]([C@@H](C)C(=O)O)O2)O[C@]2(O[C@](C)([C@H]3CC[C@@](C)(C4OC([C@H]5O[C@@](O)(CO)[C@H](C)C[C@@H]5C)C[C@@H]4C)O3)C[C@H]2C)[C@@H]1C` (stereo partly specified), the Potency result is “inactive”. For `C[C@]12O[C@H](C[C@@]1(O)C(=O)O)n1c3ccccc3c3c4c(c5c6ccccc6n2c5c31)CNC4=O`, the Potency entry is “inactive”. Regarding `CN[C@@H]1C[C@H]2O[C@@](C)([C@@H]1OC)n1c3ccccc3c3c4c(c5c6ccccc6n2c5c31)C(=O)NC4`, the Potency is 35.5 µM (active) and the outcome was “inactive [at 11.5 µM]”. As to `COc1ccc2[nH]cc(CCNCc3ccc(Br)cc3)c2c1`, the Potency entry was “inactive”.
